# Measured values reported in PubChem BioAssay AID651658 (Broad Institute, 2012).
# Hit rate of the full screen: of about 340,000 compounds, about 5,100 (1.5%) were called active. The full list was thinned out, with actives kept by preference. A number with no mark means an inactive call.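 Rule for the calls: active = mean Tm shift, scaled 0 neutral to 100 positive control, at about 1.3% or above, every replicate too (limit read from the data); inconclusive = no clear call, values can overlap the other calls; inactive = the rest.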
# Target: Fibroblast growth factor 22 (Homo sapiens) (UniProt Q9HCT0)
# Experiment: FGF22 ligand-induced thermal stabilization – biophysical, thermal shift, single point, FGF22 synaptogenesis inhibitor project, primary screen (AID 651658)
# Conditions: recombinant FGF22 thermal shift, SYPRO orange fluorescence; at 9.99 µM; hits give high values; percent of sucrose octasulfate shift, DMSO zero
# Fibroblast growth factor 22 (Homo sapiens), sequence (Q9HCT0 whole entry, looked up): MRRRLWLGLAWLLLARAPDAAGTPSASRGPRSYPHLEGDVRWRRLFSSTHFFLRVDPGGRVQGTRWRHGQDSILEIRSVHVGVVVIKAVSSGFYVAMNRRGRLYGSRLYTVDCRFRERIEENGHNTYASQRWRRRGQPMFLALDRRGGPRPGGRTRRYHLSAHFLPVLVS
row,Compound,"activity (Tm shift, normalised)"
1,CCCNC(=O)N(C)C[C@@H]1Oc2cc(-c3ccccc3)ccc2S(=O)(=O)N([C@H](C)CO)C[C@H]1C,-0.206%
2,COc1cc(C(=O)NCC2(c3ccccc3)CCCC2)ccc1OC(C)C,-0.207%
3,Cc1cc(N)n(-c2ccc(S(=O)(=O)N3CCCC3)cc2[N+](=O)[O-])n1,-0.196%
4,CC(=O)N(C)C[C@@H]1Oc2cc(-c3ccncc3)ccc2S(=O)(=O)N([C@@H](C)CO)C[C@H]1C,-0.496%
5,COc1ccc(NC(=O)N(C)C[C@@H]2Oc3ccc(NS(=O)(=O)c4ccc(Cl)cc4)cc3C(=O)N([C@H](C)CO)C[C@@H]2C)cc1,0.119%
6,CCCNC(=O)N(C)C[C@H]1Oc2ncc(-c3ccccc3F)cc2C(=O)N([C@@H](C)CO)C[C@H]1C,0.186%
7,CC(NC(=O)Nc1ccc2c(c1)OCO2)c1ccncc1 (centres undefined),0.039%
8,CCS(=O)(=O)NCC[C@H]1CC[C@@H](NC(=O)Nc2cc(Cl)cc(Cl)c2)[C@@H](CO)O1,0.003%
9,CCC(=O)N1C[C@@H](C)[C@H](OC)CN(C)C(=O)c2ccc(NC(=O)NC(C)C)cc2OC[C@H]1C,-0.086%
10,CCN(CC)N=Nc1cccc(NC(C)=O)c1,0.992%
11,O=C(N[C@@H]1CC[C@@H](CC(=O)N2CCc3ccccc3C2)O[C@@H]1CO)C1CCOCC1,-0.035%
12,CCC(=O)N(C)C[C@@H]1Oc2ncc(C#CCc3ccccc3)cc2C(=O)N([C@H](C)CO)C[C@H]1C,-0.313%
13,CC1CN(C(=S)Nc2ccc(Br)cc2Cl)CC(C)O1 (centres undefined),0.064%
14,CC(C)NC(=O)N1CC2(C1)[C@H](c1ccccc1)[C@H](CO)N2C(=O)C1CCOCC1,-0.068%
15,O=C(Cn1cnc2c(OCc3ccccc3)ncnc21)NCCCn1ccnc1,43.3% (active)
16,C[C@H]1CCCCO[C@H](CN(C)S(C)(=O)=O)[C@@H](C)CN([C@@H](C)CO)C(=O)c2cc(NC(=O)C3CCCCC3)ccc2O1,-0.096%
17,CCn1c(SCC(=O)N(C)C2CCS(=O)(=O)C2)nnc1-c1cccs1 (centres undefined),43.9% (active)
18,O=C(NCCc1c[nH]c2ccccc12)c1cc2ccccc2oc1=O,0.185%
19,CN(C)C(=O)c1ccc(-c2ccc([C@@H]3[C@@H](CO)N4CCCCN(CC5CC5)C[C@H]34)cc2)cc1,-0.109%
20,C[C@@H]1CN([C@@H](C)CO)S(=O)(=O)c2ccc(C#C[C@@H](C)O)cc2O[C@@H]1CN(C)C(=O)CN(C)C,-0.212%
21,COc1ccc(CN2CCNC(=O)C2CC(=O)N(C)Cc2ccccn2)cc1OC (centres undefined),0.398%
22,O=C(Nc1c2c(nc3ccccc13)CCCC2)c1ccccc1Br,44.2% (active)
23,COc1cccc(C(=O)NNS(=O)(=O)c2ccc(F)cc2)c1,0.083%
24,CN(C)C(=O)C[C@H]1CC[C@@H](NC(=O)C2CC2)[C@@H](CO)O1,-0.057%
25,Cc1ccccc1OS(=O)(=O)c1cccc([N+](=O)[O-])c1,43% (active)

row,Compound,"activity (Tm shift, normalised)"
1,Cc1nnc(Nc2ccccc2F)s1,0.041%
2,Cn1cccc1/C=C1\SC(=O)N(CC(=O)Nc2ccc(F)cc2)C1=O,43% (active)
3,C[C@@H]1CN([C@@H](C)CO)S(=O)(=O)c2ccc(-c3ccc(C#N)cc3)cc2O[C@H]1CN(C)Cc1ccccn1,-0.176%
4,COc1cc(NC(=O)c2ccc3c(c2)OCO3)ccc1NC(=O)c1cccs1,1.67% (active)
5,Cc1ccccc1OCC(O)CN1CCN(c2ccccn2)CC1 (centres undefined),44.2% (active)
6,O=C(C[C@H]1C[C@H]2c3cc(NC(=O)Nc4ccc(F)cc4)ccc3O[C@H]2[C@@H](CO)O1)NCC1CC1,-0.077%
7,CN(c1ccc2nc3ccccc3c(=O)n2n1)C1CCCCC1,43.9% (active)
8,Cc1oc(-c2ccccc2F)nc1CS(=O)CC(=O)NCCN1CCCCC1C (centres undefined),-0.146%
9,C[C@@H]1CCCCO[C@H](CN(C)C(=O)NC2CCCCC2)[C@H](C)CN([C@H](C)CO)C(=O)c2cc(NC(=O)c3ccncc3)ccc2O1,0.182%
10,COc1cccc(CNC(=O)C[C@@H]2C=C[C@@H](NC(=O)C3CCC3)[C@@H](CO)O2)c1,0.068%
11,O=c1ccnc(Nc2ccc(Cl)cc2)[nH]1,0.494%
12,CCC(=O)N1[C@H](C(=O)OC)[C@@H](CO)[C@@H]2Cn3c(ccc(-c4cccc(F)c4)c3=O)[C@@H]21,0.191%
13,O=C(Nc1nnc(-c2ccc(F)cc2)s1)c1c(F)cccc1Cl,0.279%
14,CC(=O)Oc1ccc2c(=O)oc(-c3ccc([N+](=O)[O-])cc3)nc2c1,-0.034%
15,COc1cccc(CNC(=O)C[C@H]2CC[C@@H](NC(=O)C3CCC3)[C@@H](CO)O2)c1,-0.144%
16,O=C(OCc1ccc(-c2ccccc2)cc1)c1cccc(O)c1,-0.21%
17,CN(Cc1ccccc1)S(=O)(=O)c1nnc(NC(=O)c2ccccc2F)s1,-0.151%
18,COc1ccc(NC(=O)CCNC(=O)Cn2cnc3sc4c(c3c2=O)CCCC4)cc1OC,0.026%
19,O=S(=O)(N[C@@H]1CC[C@H](CCn2cc(-c3ccccc3F)nn2)O[C@H]1CO)c1ccc(F)cc1,0.086%
20,OCC1(Cc2ccccc2)CCN(Cc2cc3ccccc3o2)CC1,42.4%
21,C[C@H](O)C#Cc1ccc2c(c1)O[C@H](CN(C)Cc1ccccn1)[C@H](C)CN([C@H](C)CO)S2(=O)=O,-0.169%
22,CCCCn1c(N)c(N(CC)C(=O)/C=C/c2ccco2)c(=O)[nH]c1=O,0.345%
23,Cc1ccc(NC(=O)C(=O)NCc2ccc(/C=N/NC(=O)c3c(C)nc4cc(C)ccn34)o2)cc1,2.68% (active)
24,O=C(Nc1ccccc1Cl)N1CCN(c2ccc3nncn3n2)CC1,0.014%
